Only some compounds are listed: those with a hit (about 2.8% of all), similar ones and a draw of the others.
POLB inh: DNA polymerase beta (human) inhibition; P06746; Pol beta primer extension/strand displacement, fluorescence kinetic; Potency, µM (series often up to 114 µM), usual class: inhibitors; 340,000 compounds, 1.3% hits; AID 485314
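Enzyme-only controls used 10 nM Pol beta; buffer lacking enzyme served as negative control. Compound preincubated 15 min, then 50 nM substrate added; 0 and 10 min reads at room temperature.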
WRN helicase inh: inhibitors of human WRN helicase; WRN helicase unwinding, fluorescent forked duplex, kinetic; Potency, µM (doses to about 114 µM), actives largely listed as inhibitors; 360,000 compounds, 0.46% hits; AID 651768; further: nearly all actives have a fitted effect of over 55% in size
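Screening of the MLSMR collection measured strand separation of a quenched forked DNA duplex (100 nM) by 20 nM WRN with 2 mM ATP, all final. Compounds were preincubated with enzyme 15 min at room temperature.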
Pol kappa inh: inhibitors of human DNA polymerase kappa; purified Pol kappa, fluorescent DNA synthesis assay, 10 min; Q9UBT6; AID 588579; 400,000 compounds, 0.53% hits; Potency, µM (highest dose often 107 µM), actives largely listed as inhibitors
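Kinetic fluorescence readout at 0 and 10 min followed reaction start with substrate at 50 nM final. Beforehand, enzyme (10 nM Pol kappa) stood 15 min with compound at room temperature; buffer-only wells were negative controls.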
PI5P4K alpha inh: inhibitors of human PI5P4K alpha | 330,000 compounds, 1.2% hits | AID 652105 | max response, % | PI5P4Kalpha enzyme, ADP-Glo luminescence, 60 min; active compounds read low; active means max response of -50% or lower; inconclusive means between -30% and -50%; inactive means -30% or higher; further: value at the top dose of about 77 µM
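Controls without substrate or without enzyme flank wells where PI5P4Kalpha converts substrate using 5 microM ATP (final). Incubation lasts 60 minutes at room temperature; ADP formed is read by ADP-Glo luminescence.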
Pol eta inh: blocks human DNA polymerase eta activity. Q9Y253. AID 588591. recombinant Pol eta, fluorescent DNA replication assay. Potency, µM (titrated, usually from 114 µM), actives largely listed as inhibitors. 390,000 compounds, 1.2% hits
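Pol eta at 10 nM preincubated with compounds 15 min at room temperature; reaction started with fluorescent substrate (50 nM final) and read kinetically at 0 and 10 min.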
Pol iota inh: DNA polymerase iota (human) inhibition; Potency, µM (titrated, usually from 115 µM), actives largely listed as inhibitors; Pol iota fluorescent replication assay, 10 min; AID 588590; 390,000 compounds, 1% hits; Q9UNA4
Target sequence (Q9UNA4 whole entry, looked up): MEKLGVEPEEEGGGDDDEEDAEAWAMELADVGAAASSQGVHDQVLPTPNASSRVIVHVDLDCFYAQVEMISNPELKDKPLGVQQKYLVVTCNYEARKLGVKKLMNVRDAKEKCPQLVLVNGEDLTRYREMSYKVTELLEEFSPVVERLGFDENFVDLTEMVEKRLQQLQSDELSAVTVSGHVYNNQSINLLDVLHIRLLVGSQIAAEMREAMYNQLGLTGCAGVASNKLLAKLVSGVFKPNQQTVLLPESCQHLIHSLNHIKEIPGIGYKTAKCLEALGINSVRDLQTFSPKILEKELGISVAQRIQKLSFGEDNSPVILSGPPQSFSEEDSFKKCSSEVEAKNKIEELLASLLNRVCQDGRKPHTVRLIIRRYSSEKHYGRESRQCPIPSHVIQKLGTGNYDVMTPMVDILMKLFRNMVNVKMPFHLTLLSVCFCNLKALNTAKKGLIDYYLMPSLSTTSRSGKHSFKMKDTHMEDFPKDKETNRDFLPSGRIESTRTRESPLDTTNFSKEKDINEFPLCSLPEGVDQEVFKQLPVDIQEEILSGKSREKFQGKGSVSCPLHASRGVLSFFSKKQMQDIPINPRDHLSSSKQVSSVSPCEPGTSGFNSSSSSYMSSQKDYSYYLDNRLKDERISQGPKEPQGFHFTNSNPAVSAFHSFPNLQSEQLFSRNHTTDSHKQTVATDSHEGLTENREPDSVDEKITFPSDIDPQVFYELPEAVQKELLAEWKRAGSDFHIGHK
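Fluorescent replication assay read twice, at 0 min and 10 min after adding 50 nM (final) substrate. Enzyme (10 nM) and compounds were first incubated 15 min at room temperature; enzyme-free buffer wells were negative controls.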
Hits are given with their value; n = inactive; u = inconclusive; x = no result shown; ! = not active in a repeat; [ ] = dose if it differs, or a comment. Unless noted, the call rests on the fitted dose curve; in most records, active means well fitted curve in the direction sought with a large enough effect; inconclusive means small, poorly fitted or top-dose-only effect, or another doubt; inactive means no such curve, though single readings can be large; an effect the other way counts as inactive or inconclusive.

SMILES | POLB inh | WRN helicase inh | Pol kappa inh | PI5P4K alpha inh | Pol eta inh | Pol iota inh
CC1(c2ccccc2)C(C#N)C(=O)NC(=O)C1C#N (stereo unspecified) | x | n | n | n | n | n
CC1(C)C2CCC1(C)C(NC(=O)COC(=O)c1ccc(S(C)(=O)=O)c([N+](=O)[O-])c1)C2 (stereo unspecified) | x | x | n | x | x | u
COc1ccc(-c2[nH]c(-c3ccc(F)cc3)nc2SCC(=O)Nc2ccc(OC)c(OC)c2)cc1 | n | x | n | x | n | n
CC(C)(C)n1ncc2c(=O)n(Cc3ccc(Cl)c(F)c3)cnc21 | x | x | n | x | x | n
C/C(=N\NC(=O)c1cccc(N/N=C(\C)c2ccco2)c1)c1ccco1 | n | n[11.6 µM] | 89µM | -86 | 22µM | 45µM
CC(C)(O)C(O)COc1c2ccoc2cc2oc(=O)ccc12 (stereo unspecified) | 22µM | n | u | n | u | u
CCc1c(C)sc2c1CCN(Cc1ccccc1)C2c1ccccc1 (stereo unspecified) | n | x | n | x | n | n
CC1(C)CC(=O)C2=C(C1)Nc1[nH]c(=S)[nH]c(=O)c1C2c1ccccc1 (stereo unspecified) | n | n | n | -57 | n | u
CC1=NN(c2ccc(Cl)cc2)C(=O)C1C(c1cccc(O)c1)c1c(C)[nH]n(-c2ccc(Cl)cc2)c1=O (stereo unspecified) | n | u | n | n | n | n
COc1cc2sc3ccc(-c4ccc5[nH]ccc5c4)cc3c(=O)c2cc1OC | x | n | n | n | n | 79µM
COC(=O)N/N=C/c1ccc([N+](=O)[O-])o1 | u | n | n | n | n | 56.2µM
CCOc1ccccc1C=C1SC(=S)N(CC)C1=O | x | n | n | n | n | n
NS(=O)(=O)c1ccc(CCNC(=O)CSc2ccc3ccccc3c2)cc1 | n | n | n | n | n | n
CCOC(=O)C(=O)NCC(c1cccnc1)N1CCN(c2ccccc2)CC1 (stereo unspecified) | n | x | u | x | n | n
O=C(COC(=O)/C=C/c1cccc(Br)c1)NCc1ccco1 | x | n | n | n | n | n
Cc1ccccc1-c1ccnc2c(-c3ccc(F)cc3)c(C)nn12 | n | x | n | x | n | n
Cc1cccn2c(=O)c3cc(C(=O)NC(C)(C)C)n(C)c3nc12 | n | x | n | x | n | n
O=C(Nc1nc2c(F)c(F)c(F)cc2s1)c1ccco1 | n | n | n | n | n | n
COc1ccccc1-c1nnc2sc(COc3ccc(Cl)cc3Cl)nn12 | 56.2µM | n | n | x | n | n
Cc1cc(Oc2nc3ccccn3c(=O)c2/C=C(\C#N)c2nc3ccccc3s2)ccc1Cl | n | x | n | x | n | n
O=C(NC1CCCC1)C1C(c2ccc(C(F)(F)F)cc2)=Nc2ccccc2N1C(=O)c1cc2ccccc2[nH]1 (stereo unspecified) | x | n | x | n | x | x
O=[N+]([O-])c1cc(Cc2ccccc2)cc(C=Nc2ccc(N3CCOCC3)cc2)c1O | n | u | n | -51 | u | n
Cc1cc(O)c(C(C)C)cc1N=Cc1ccccc1O | n | n | n | n | n | 20µM
Cc1cc(NS(=O)(=O)c2ccc(NC(=O)c3ccc(Br)o3)cc2)nc(C)n1 | u | n[11.6 µM] | n | n | 40µM | u
O=C(c1cc(-c2ccccc2O)on1)N1CCCCC1 | n | x | n | x | x | n
SMILES | POLB inh | WRN helicase inh | Pol kappa inh | PI5P4K alpha inh | Pol eta inh | Pol iota inh
Cc1ccc(/C=c2\sc3nc(-c4ccccc4Br)nn3c2=O)o1 | 14µM | u | 20µM | u | 10µM | u
CCOC(=O)c1c(N)sc(=S)c2c1CCC2 | 8.9µM | n | n | u | u | u
COc1cccc(N2CCN(Cc3nnc(-c4ccc5c(c4)OCO5)o3)CC2)c1 | n | x | n | x | n | n
CC(C)c1ccc(OCc2cc(=O)n3c(-c4ccccc4)csc3n2)cc1 | 20µM | x | n | x | u | u
O=C(Cn1ncc2c3ccccc3n(Cc3cccc(Cl)c3)c2c1=O)NCCCc1ccccc1 | 28.2µM | x | u | x | n | u
O=C1c2ccccc2C(=O)c2c(NCCCN(CCO)CCO)cccc21 | 45µM | 25µM | n | n | u | u
CCc1nnc(NC(=O)CSc2ccc(-c3nc4ccccc4[nH]3)cn2)s1 | 35µM | n | n | x | u | u
CCCCCC#CCC#CCC#CCC#CCCCC(=O)O | 1.12µM | x | 10µM! | x | x | x
Cc1nn(-c2ccccn2)c2c1-c1nc(N)sc1CC2 | x | x | n | x | x | 3.2µM
Cc1ccc(CNC(=O)c2cn(C)c3ccc(S(=O)(=O)N4CCC(C)CC4)cc3c2=O)cc1 | n | x | n | x | n | n
O=[N+]([O-])c1ccc2[nH]c(=S)sc2c1 | x | n | n | -75 | n | n
CC1=C(C(=O)O)N2C(=O)C(NC(=O)c3nn(C)cc3Cl)C2SC1 (stereo unspecified) | n | n | n | n | n | n
O=C(Cc1ccc(Cl)c(Cl)c1)Nc1cccc(S(=O)(=O)N2CCOCC2)c1 | n | n | n | n | n | n
Cc1ccc(C2CC(=O)N3CN(Cc4ccco4)CSC3=C2C#N)cc1 (stereo unspecified) | n | n | n | x | n | u
Nc1cc2nsnc2cc1Br | u | u | n | n | 3.5µM | 3.5µM
Cc1ccc(N/C=C2/Sc3ccccc3NC2=O)cc1 | n | n | n | n | n | n
CCCCN(C(=O)c1cc(-c2ccc(F)cc2)nc2ccccc12)c1c(N)n(CCCC)c(=O)[nH]c1=O | x | n | n | n | n | n
CCOC(=O)C1=C(C)S/C(=C\N(C)C)C1=O | u | n | u | n | u | 25.1µM
O=C(O)c1cc2c(ccc3ccccc32)oc1=O | n | x | x | x | x | x
O=C(Nc1ccc(-c2nc3ccccc3s2)c(O)c1)c1ccc(Br)cc1 | n | x | n | x | n | n
CC(C)(C)C(=O)COC(=O)c1c2c(nc3ccccc13)CCC2 | 18µM | n | n | u | 79µM | u
COCCCn1c2nc3ccccc3nc2c2c(=O)n(Cc3ccc(Cl)cc3)cnc21 | n | n | n | n | n | n
Oc1ccc(C[C@H]2CNC(=S)N2C[C@H]2CCCN2C[C@H](Cc2ccccc2)N2C[C@H](Cc3ccc(O)cc3)N(CCc3ccccc3)C2=S)cc1 | x | n | x | n | x | x
CCOc1ccc(NC(=O)NC(C)c2c(-n3cccc3)sc3c2CCN(CC)C3)cc1 (stereo unspecified) | n | x | n | x | n | n
COc1cc(C2OCC3C(c4ccc(OC5OC(CO)C(O)C(O)C5O)c(OC)c4)OCC23)ccc1O (stereo unspecified) | u | n[11.6 µM] | u | n | u | 71µM
CCOC(=O)c1c(-c2ccco2)csc1NC(=O)COC(=O)c1cnccn1 | x | n | u | -64 | 22µM | 22µM
O=C(O)/C(=C\c1cccc(F)c1)c1ccc(S(=O)(=O)N2CCCC2)s1 | x | n | n | n | u | n
O=C(C[n+]1ccccc1Br)c1ccc(Cl)cc1 | x | x | n | x | x | n

Bioassay records: PubChem BioAssay, National Center for Advancing Translational Sciences (NCATS)
